Data published in the supplement of paper PMC6555819.

Legend:
Assay in all cases: PBM binding z-score (relative to random genomic background probes); higher = stronger binding; sequences stand for … in GC…GCGATTGACAGCGTAGAATGAAGG
[1] = test system: FXR:RXRa (NR concentration 270 nM, RXRa partner concentration 90 nM)
How it was run: (§1)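 Custom Agilent 4×180K protein-binding microarrays carried double-stranded probes, each with a 34-nt variable region. These regions held direct-repeat seeds, single-nucleotide variants, half-site ablations and random human genomic background sequences. Ligand-free nuclear receptor dimers were incubated on the arrays for 1 h, antibodies against each partner (one per run) detected binding, and scanned fluorescence was regression-normalized. Binding z-scores take the random background probes as reference.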

[2] = test system: LXRa:RXRa (NR concentration 270 nM, RXRa partner concentration 90 nM)
How it was run: as §1

[3] = test system: LXRa homodimer (NR concentration 270 nM)
How it was run: as §1

[4] = test system: LXRb:RXRa (NR concentration 270 nM, RXRa partner concentration 90 nM)
How it was run: as §1

[5] = test system: LXRb homodimer (NR concentration 270 nM)
How it was run: as §1

[6] = test system: PPARa:RXRa (NR concentration 270 nM, RXRa partner concentration 90 nM)
How it was run: as §1

[7] = test system: PPARg:RXRa (NR concentration 180 nM, RXRa partner concentration 90 nM)
How it was run: as §1

[8] = test system: PPARg:RXRa 270nM:90nM, anti-RXR (NR concentration 270 nM, RXRa partner concentration 90 nM)
How it was run: as §1

[9] = test system: PPARg:RXRa 30nM:10nM, anti-RXR (NR concentration 30 nM, RXRa partner concentration 10 nM)
How it was run: as §1

[10] = test system: PPARg:RXRa 90nM:30nM, anti-RXR (NR concentration 90 nM, RXRa partner concentration 30 nM)
How it was run: as §1

[11] = test system: PPARg:RXRa DBDmut IVT, anti-RXR (DBD mutation: RXRa K156A/R161A, NR concentration 270 nM, RXRa partner concentration 90 nM)
How it was run: as §1

[12] = test system: PPARg:RXRa IVT, anti-PPARg (NR concentration 270 nM, RXRa partner concentration 90 nM)
How it was run: as §1

[13] = test system: PPARg DBDmut:RXRa IVT, anti-PPARg (DBD mutation: PPARg1 K132A/R137A, NR concentration 270 nM, RXRa partner concentration 90 nM)
How it was run: as §1

[14] = test system: PPARg DBDmut IVT, anti-PPARg (DBD mutation: PPARg1 K132A/R137A, NR concentration 270 nM)
How it was run: as §1

[15] = test system: PPARg homodimer (NR concentration 180 nM)
How it was run: as §1

[16] = test system: PXR:RXRa (NR concentration 270 nM, RXRa partner concentration 90 nM)
How it was run: as §1

[17] = test system: PXR homodimer (NR concentration 270 nM)
How it was run: as §1

[18] = test system: RARa:RXR (NR concentration 270 nM, RXRa partner concentration 90 nM)
How it was run: as §1

[19] = test system: RARa homodimer (NR concentration 270 nM)
How it was run: as §1

[20] = test system: RARb:RXRa (NR concentration 270 nM, RXRa partner concentration 90 nM)
How it was run: as §1

Sequence | PBM binding z-score [1] | PBM binding z-score [2] | PBM binding z-score [3] | PBM binding z-score [4] | PBM binding z-score [5] | PBM binding z-score [6] | PBM binding z-score [7] | PBM binding z-score [8] | PBM binding z-score [9] | PBM binding z-score [10] | PBM binding z-score [11] | PBM binding z-score [12] | PBM binding z-score [13] | PBM binding z-score [14] | PBM binding z-score [15] | PBM binding z-score [16] | PBM binding z-score [17] | PBM binding z-score [18] | PBM binding z-score [19] | PBM binding z-score [20]
CCTACTGGGGCAAGGTTACCATAACGCACAGCCA | 0.343 | 0.654 | -0.167 | 0.621 | -0.484 | 2.59 | 4.74 | 4.44 | 2.15 | 4.29 | 4.78 | 5.52 | 2.27 | 0.765 | 2.66 | 0.3 | -0.0906 | 0.631 | 0.512 | 1.7
CATACAGGGTCAGCTAGGCCAGACTAGGGACGGC | 4.02 | 2.77 | -0.135 | 1.97 | 0.282 | 4.06 | 3.31 | 2.8 | 0.502 | 1.8 | 1.3 | 2.37 | 0.631 | 0.373 | 0.901 | 2.01 | 0.149 | 2.36 | 0.259 | 3.94
CGTCCAAGGTCAAGGTCAGTGCAAGAGACTCGAA | 7.47 | 5.77 | 1.19 | 4.77 | 0.528 | 5.84 | 6.07 | 6.18 | 2.4 | 5.09 | 3.72 | 4.78 | -0.258 | -0.287 | 3.45 | 5.43 | 2.22 | 5.21 | 1.13 | 5.62
CGTCAAAGTTCAACTAAGGTAACGGAAAGCACGC | 6.73 | 6.18 | 3.33 | 4.2 | 2.03 | 5.27 | 4.86 | 5.75 | 1.99 | 4.58 | 0.353 | 2.18 | 0.489 | 0.064 | 3.4 | 5.37 | 3.68 | 3.89 | 1.31 | 5.45
TCATATAGGTAATTGCTAGGTGAAAGTCCGATCT | 0.86 | 0.654 | 0.0873 | 0.781 | 0.17 | 1.41 | 0.771 | 2.36 | 3.67 | 3.02 | 4.13 | 2.91 | 0.632 | 1.27 | 0.408 | 0.515 | 0.224 | 0.757 | 0.784 | 0.345
GCTAGCAGCCCATTTGGGTCACTCAATGACGGGC | -0.281 | -0.586 | -0.832 | -0.285 | -0.892 | 0.853 | 0.291 | 0.0178 | -0.724 | -0.506 | -0.167 | 0.995 | -0.831 | -1.56 | -0.798 | -0.106 | -0.918 | 0.359 | -1.15 | 0.893
CAAACTGGGTCACGAAAGGTCAAAGTCGAATGAC | 7.32 | 8.03 | 6.63 | 7.01 | 2.08 | 6.6 | 10.5 | 8.52 | 6.44 | 8.43 | 8.29 | 8.88 | 2.86 | 1.62 | 5.34 | 7.09 | 2.6 | 7.48 | 2.73 | 5.56
CGTCCAATGTCAAAGGTCAGTGAAGAGATGACGG | 4.62 | 4.48 | 1.56 | 3.64 | 0.773 | 5.18 | 6.67 | 6.88 | 4.57 | 6.96 | 0.671 | 3.16 | 0.777 | 0.834 | 4.53 | 4.53 | 0.54 | 6.27 | 2 | 4.36
CCTTATGGGTCACGAGGTTATAGCACGACGAGCG | 6.1 | 3.8 | 0.305 | 3.32 | -0.173 | 5.75 | 8.15 | 6.96 | 4.18 | 6.72 | 6.86 | 7.13 | 2.07 | 2.59 | 3.76 | 3.9 | 0.436 | 5.4 | 0.87 | 4.43
GCGAATGGGGCATCAGCAGGTTACCATAACTTAA | -0.164 | -0.221 | -0.232 | 0.924 | -0.446 | 0.796 | 0.281 | -0.0121 | -0.215 | -0.384 | 0.757 | 0.63 | -0.741 | -0.65 | 0.165 | 0.102 | -0.437 | 0.532 | -0.444 | 0.614
CCTTACGGGTCACGGACAGGTTATAGCATTTGGA | 6.85 | 5.09 | 0.422 | 4.42 | 0.0189 | 6.01 | 6.38 | 6.56 | 3.37 | 5.44 | 3.87 | 4.87 | 1.03 | 2.15 | 5.94 | 4.82 | 0.261 | 6.3 | 2.04 | 4.37
TCTCGGAGGACACGAAGGTCTGAGCTTTCCAGAG | -0.23 | -0.358 | -1.07 | -0.541 | -1.44 | 0.131 | -0.309 | 0.641 | 1.91 | 1.38 | 1.12 | -0.0413 | -0.829 | -1.69 | -0.904 | -0.33 | -0.787 | 0.107 | -1.21 | 1.46
CCTAGCAGGCCAATCTGCGTCACTCAAGGCTTGA | -0.461 | -0.378 | -0.462 | -0.429 | -0.0755 | -0.332 | -0.41 | -1.08 | -1.19 | -1.21 | 1.32 | -0.303 | -1.31 | -0.968 | -0.505 | -0.683 | -0.513 | -0.426 | -0.164 | 0.0378
